{"source": "PubChem BioAssay (NCI)", "note": "About 83,000 compounds went through this panel and 20% of them were active in at least one assay; those are over-represented in the sample as a whole.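 Testing used 96-well plates and a 48-hour single-concentration exposure. Example: -40 means 40% of the starting cells died.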 Active and inactive are the calls of the source. How the source made its calls: active means growth percent below 10; inactive means the rest.", "data": [{"system": "OVCAR-3 ovarian", "experiment": "NCI-60 one-dose screen, 48 h (100 = growth as untreated, 0 = no growth, -100 = all killed)", "settings": "10 µM unless noted", "values": [{"smiles": "C=CN(C(=O)N1CCN(c2cc3c(cc2F)c(=O)c(C(=O)O)cn3C2CC2)CC1)c1nc(-c2ccccc2)cs1", "growth": "108% (inactive)"}, {"smiles": "CNCCCNc1nc2ccccc2c2c(=O)c3cc(Cl)ccc3sc12", "growth": "9.78% (active)"}, {"smiles": "CCOC(=O)C1=C(CCl)N(C)C(=O)NC1c1ccc2c(c1)OCO2", "note": "(configuration not stated)", "growth": "25.2% (inactive)"}, {"smiles": "COc1ccc(C2[C@@H](Cl)C(=O)N2c2cc(OC)c(OC)c(OC)c2)cc1Cl", "note": "(some centres not stated)", "growth": "-2.62% (active)"}, {"smiles": "Cn1cc(-c2nonc2-c2c[nH]c3ccccc23)c2cc(Br)ccc21", "growth": "33.5% (inactive)"}, {"smiles": "COc1cc2c3c(c4c5ccccc5[nH]c4c2c(OC)c1OC)C(=O)N(CCN1CCCCC1)C3=O", "growth": "-20.7% (active)"}, {"smiles": "COC(=O)/C(CCC=C(C)C)=C1\\[C@@H](OC(C)=O)C[C@@]2(C)[C@H]1C/C(=N/O)[C@H]1[C@@]3(C)CC/C(=N\\O)[C@@H](C)[C@@H]3CC[C@@]12C", "growth": "93.8% (inactive)"}, {"smiles": "Cc1[nH]n(-c2cccc(Cl)c2)c(=O)c1/C=C1\\C=c2ccccc2=CC1=O", "growth": "63.2% (inactive)"}, {"smiles": "CCN(CC)CCn1c2ccc(OC)cc2c2sc3cc(O)ccc3c(=O)c21", "growth": "38.3% (inactive)"}, {"smiles": "C=C1C(=O)O[C@H]2[C@H]1CC/C(COC(=O)NCc1ccc(Cn3c(=O)sn(-c4ccc(I)cc4)c3=O)cc1)=C\\CC[C@@]1(C)O[C@@H]21", "growth": "23.7% (inactive)"}, {"smiles": "CS(=O)(=O)Nc1cc(-c2ccc3ncnc(Nc4ccc5c(cnn5Cc5ccncc5)c4)c3c2)cnc1Cl", "growth": "37% (inactive)"}, {"smiles": "COc1ccc2cc(C(=O)N3CCC([C@@H](C)C(=O)NCc4ccc5c(c4)OCO5)CC3)[nH]c2c1", "growth": "8.71% [50 µM] (active)"}]}]}
